A short description of experiment [1]: A CellTox Green Cytotoxicity Assay to monitor cytotoxicity in HEK293 cells - 32 hour (AID 1224881). Note: nearly all actives have a fitted effect of over 40% in size. Summed up:
(§1)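 Tox21 screen in HEK293: membrane-impermeant cyanine dye fluoresces on binding dead-cell DNA; compound pinned 5 h post-seeding, plates held at 37 C, signal read repeatedly through 40 h.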

Experiment [2] is described as follows: A CellTox Green Cytotoxicity Assay to monitor cytotoxicity in HepG2 cells - 0 hour (AID 1224882). Note: nearly all actives have a fitted effect of over 35% in size. Note: potency is the fitted concentration of half-maximal effect. Summed up: (§2)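 Measurements at 0, 8, 16, 24, 32 and 40 h of treatment captured CellTox Green fluorescence in HepG2 cells that had been co-plated with reagent and preincubated 5 h at 37 C/5% CO2.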
A short description of experiment [3]: A CellTox Green Cytotoxicity Assay to monitor cytotoxicity in HepG2 cells - 32 hour (AID 1224883). Note: nearly all actives have a fitted effect of over 50% in size. Summed up:
as §2

Experiment [4] is described as follows: A CellTox Green Cytotoxicity Assay to monitor cytotoxicity in HEK293 cells - 8 hour (AID 1224884). Note: nearly all actives have a fitted effect of over 35% in size. In a few lines: as §1
The nature of experiment [5]: qHTS RealTime-Glo MT Cell Viability Assay in HepG2 cells - 16 hour (AID 1224885). Note: nearly all actives have a fitted effect of over 50% in size. In a few lines:
(§3)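 Luminescence read-out: viable HepG2 cells reduce a prosubstrate to a NanoLuc substrate, giving a signal proportional to live cell number. Reads taken at 0, 8, 16, 24, 32 and 40 h of compound exposure at 37 C.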
A general note: qHTS replaces the single test concentration by a dilution series.

Experiment [6] is described as follows: qHTS RealTime-Glo MT Cell Viability Assay in HEK293 cells - 8 hour (AID 1224887). Note: top concentration of the series differs between compounds; nearly all actives have a fitted effect of over 50% in size. Summed up:
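HEK293 + NanoLuc + prosubstrate, 600 cells/well; 5 h, 37 C/5% CO2; compound 23 nL in DMSO by pintool; 37 C; luminescence read at 0, 8, 16, 24, 32 and 40 h time points.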

A short description of experiment [7]: A CellTox Green Cytotoxicity Assay to monitor cytotoxicity in HEK293 cells - 16 hour (AID 1224888). Note: nearly all actives have a fitted effect of over 35% in size. Summed up:
as §1

Experiment [8] can be described thus: qHTS RealTime-Glo MT Cell Viability Assay in HepG2 cells - 0 hour (AID 1224889). Note: nearly all actives have a fitted effect of over 50% in size. Note: potency is the fitted concentration of half-maximal effect. In a few lines:
as §3

Experiment [9] can be described thus: A CellTox Green Cytotoxicity Assay to monitor cytotoxicity in HepG2 cells - 8 hour (AID 1224890). Note: nearly all actives have a fitted effect of over 45% in size. Summed up: as §2
The nature of experiment [10]: qHTS RealTime-Glo MT Cell Viability Assay in HEK293 cells - 24 hour (AID 1224886). In a few lines:
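Nonlytic real-time viability readout: viable cells convert prosubstrate to NanoLuc substrate, giving luminescence proportional to live cell number. HEK293, 600 cells/well, compound added after 5 h, continuous culture at 37 C.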

Molecules are shown by their SMILES. Results filed as inconclusive are left out. The source made the active and inactive calls. Calls come from the whole dose curve; as a rule, active = well fitted curve in the direction sought with a large enough effect in the repeat runs; inconclusive = weak or mixed curves; inactive = no such curve, though single readings can be large; an effect the other way counts as inactive or inconclusive.

Take `Cn1c(N)nc2nc[nH]c2c1=O`: the Potency result in experiment [1], in experiment [2], in experiment [3], in experiment [4], in experiment [5] and in experiment [6] was “inactive” each time. The Potency entry in [7], in [8] and in experiment [9] was “inactive” each time.

Turning to `COc1ccc(OC)c(OC)c1`, the Potency entry in experiment [1], in experiment [2], in [3], in [4], in experiment [10] and in experiment [6] was “inactive” in each case. Further, the Potency result in experiment [7], in [8] and in experiment [9] was “inactive” throughout.

As to `CC(=O)[C@@]1(O)CC[C@H]2[C@@H]3C[C@H](C)C4=CC(=O)CC[C@]4(C)[C@H]3CC[C@@]21C`, the Potency entry in [1], in [2], in experiment [3], in experiment [4], in experiment [5] and in [7] was “inactive” throughout. Further, the Potency entry in experiment [9] is “inactive”. Further, the Potency in [8] was 1.51 µM (active).

For the compound `CC(C)(C)c1ccc(S)cc1`, the Potency entry in experiment [1], in experiment [2], in [3], in experiment [4], in [5] and in experiment [10] was “inactive” each time. For the same compound, the Potency entry in experiment [7], in experiment [8] and in experiment [9] was “inactive” in each case.

As for `CC(=O)CC(=O)c1ccccc1`, the Potency result in experiment [1], in experiment [2], in experiment [3], in experiment [4], in [5] and in experiment [6] was “inactive” in each case. In addition, the Potency entry in [7], in experiment [8] and in experiment [9] was “inactive” each time.

In the case of `Nc1nc(N)c2nc(CNc3ccc(C(=O)N[C@@H](CCC(=O)O)C(=O)O)cc3)cnc2n1`, the Potency entry in experiment [1], in experiment [2], in experiment [3], in experiment [4], in [10] and in experiment [6] was “inactive” in each case. Also, the Potency result in experiment [7], in experiment [8] and in [9] was “inactive” throughout.

For `NC1CCN(c2nc3c(cc2F)c(=O)c(C(=O)O)cn3-c2ccc(F)cc2F)C1` (configuration not stated), the Potency entry in [1], in experiment [2], in [3], in experiment [4], in [5] and in experiment [10] was “inactive” throughout. In addition, the Potency result in experiment [7], in experiment [8] and in experiment [9] was “inactive” in each case.

Regarding `CC(=O)N(O)CCCCCNC(=O)CCC(=O)N(O)CCCCCNC(=O)CCC(=O)N(O)CCCCCN`, the Potency entry in [1], in [2], in experiment [3], in experiment [4], in experiment [5] and in experiment [7] was “inactive” throughout. In addition, the Potency result in experiment [8] and in experiment [9] was “inactive” in each case.

For the compound `CN(c1nccc(=O)[nH]1)C1CCN(c2nc3ccccc3n2Cc2ccc(F)cc2)CC1`, the Potency result in [1], in [2], in [3], in experiment [4], in experiment [5] and in experiment [7] was “inactive” each time. Also, the Potency entry in experiment [8] was “inactive”.

For `Cc1cc(C)c(S(=O)(=O)O)cc1N=Nc1cc(S(=O)(=O)O)c2ccccc2c1O`, the Potency entry in experiment [1], in experiment [2], in [3], in [4], in experiment [5] and in experiment [7] was “inactive” in each case. The Potency result in [8] is “inactive”.

With `CCCOc1ccc2nc(NC(=O)OC)[nH]c2c1`, the Potency result in experiment [1], in [2], in [3], in experiment [4], in experiment [5] and in [6] was “inactive” in each case. Further, the Potency result in experiment [7], in [8] and in [9] was “inactive” in each case.

As to `OC(CCN1CCCCC1)(c1ccccc1)C1CCCCC1` (configuration not stated), the Potency entry in experiment [1], in experiment [2], in experiment [3], in [4], in [5] and in experiment [6] was “inactive” in each case. Further, the Potency result in experiment [7] and in experiment [8] was “inactive” each time.

Regarding `CCC(=O)OC(C)(C)C1CC=C(C)CC1` (configuration not stated), the Potency entry in experiment [1], in experiment [2], in experiment [3], in experiment [4], in [10] and in experiment [6] was “inactive” throughout. Further, the Potency entry in experiment [7], in experiment [8] and in experiment [9] was “inactive” in each case.

On to `CC(=O)OCCc1ccccc1`, for which the Potency result in experiment [1], in [2], in experiment [3], in experiment [4], in [10] and in experiment [6] was “inactive” each time. The Potency result in [7], in [8] and in experiment [9] was “inactive” each time.

In the case of `CC(C)(C)C1CCCCC1O` (configuration not stated), the Potency entry in experiment [1], in experiment [2], in [4], in experiment [5], in experiment [10] and in experiment [6] was “inactive” each time. Besides, the Potency entry in [7] and in [8] was “inactive” each time.

Regarding `CC(=O)OC/C=C/c1ccccc1`, the Potency result in experiment [1], in [2], in experiment [3], in [4], in experiment [10] and in [7] was “inactive” in each case. Moreover, the Potency result in experiment [8] is “inactive”.

Regarding `Cc1cc(NC(=O)C(=O)O)cc(C)c1Oc1ccc(O)c2c1CCC2`, the Potency entry in [1], in experiment [2], in experiment [3], in experiment [4], in experiment [10] and in experiment [6] was “inactive” each time. The Potency entry in [7] and in experiment [9] was “inactive” throughout.

In the case of `CCCCCCCCCCCCCCC1CO1` (configuration not stated), the Potency result in [1], in [2], in [3], in [4], in [10] and in [7] was “inactive” in each case. For the same compound, the Potency entry in experiment [8] and in experiment [9] was “inactive” throughout.

For `CC(C)(C)c1cc(CCC(=O)OCC(COC(=O)CCc2cc(C(C)(C)C)c(O)c(C(C)(C)C)c2)(COC(=O)CCc2cc(C(C)(C)C)c(O)c(C(C)(C)C)c2)COC(=O)CCc2cc(C(C)(C)C)c(O)c(C(C)(C)C)c2)cc(C(C)(C)C)c1O`, the Potency result in experiment [1], in experiment [2], in experiment [3], in experiment [4], in [10] and in experiment [6] was “inactive” throughout. The Potency result in experiment [7], in experiment [8] and in experiment [9] was “inactive” in each case.

In the case of `O=C1CCCCCO1`, the Potency entry in experiment [1], in [2], in [3], in experiment [4], in experiment [10] and in experiment [6] was “inactive” each time. The Potency entry in experiment [7], in [8] and in experiment [9] was “inactive” throughout.

`CN(C)CC[C@@H](c1ccc(Br)cc1)c1ccccn1`: the Potency result in experiment [1], in experiment [2], in experiment [3], in experiment [4], in experiment [7] and in experiment [8] was “inactive” throughout.

As to `C#CCOC(=O)[C@@H](C)Oc1ccc(Oc2ncc(Cl)cc2F)cc1`, the Potency result in experiment [1], in experiment [2], in experiment [3], in experiment [5], in [10] and in [7] was “inactive” throughout. For the same compound, in experiment [8], the Potency entry was “inactive”.

Regarding `O=[N+]([O-])c1cc[n+]([O-])cc1`, the Potency entry in [1], in experiment [2], in experiment [3], in experiment [4], in experiment [10] and in experiment [6] was “inactive” throughout. The Potency result in experiment [7], in experiment [8] and in [9] was “inactive” throughout.

As for `CC(C)(C)c1cc(CO)cc(C(C)(C)C)c1O`, the Potency result in [1], in experiment [2], in experiment [3], in [4], in experiment [7] and in [8] was “inactive” throughout. Further, the Potency entry in [9] was “inactive”.

In the case of `CC(C)(C)C(=O)OCOP(=O)(COCCn1cnc2c(N)ncnc21)OCOC(=O)C(C)(C)C`, the Potency result in [1], in experiment [2], in experiment [3], in experiment [4], in experiment [6] and in [7] was “inactive” each time. The Potency result in [8] and in [9] was “inactive” in each case.

For `CCOc1ccc2[nH]cc(C(=O)NCc3ccccc3)c(=O)c2n1`, the Potency entry in [1], in experiment [2], in [3], in experiment [4], in [10] and in experiment [6] was “inactive” each time. Moreover, the Potency entry in [7], in [8] and in [9] was “inactive” in each case.

Consider `O=C(O)[C@@H]1[C@H]2C[C@H]3c4[nH]c5ccccc5c4CCN3C[C@@H]2CC[C@@H]1O`, for which the Potency entry in experiment [1], in experiment [4], in experiment [5], in experiment [10], in experiment [6] and in [7] was “inactive” each time. Besides, the Potency entry in experiment [8] was “inactive”. The Potency in experiment [2] is 10.7 µM (active).
